Fam108B counter – blocks mouse Fam108B hydrolase in RBBP9 counter-screen. inhibition, % at 9.51 µM. recombinant Fam108B, FP-Rh probe fluorescence polarization. 0.33% of 300,000 active;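 active means inhibition above the screen mean inhibition plus 3 SD, computed separately per campaign, cut at about 18% in these data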;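 further: inhibitors lower polarization as less probe binds the enzyme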
LYPLA1 inh – LYPLA1 (human) inhibition in PME1 counter-screen | O75608 | recombinant LYPLA1, FP-Rh probe fluorescence polarization | inhibition, % at 5.9 µM | 0.16% of 320,000 active;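 active means inhibition above the mean of all tested compounds plus 3 SD, set per campaign, cut at about 14% in these data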;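 further: inhibitors block serine hydrolase probe labeling of LYPLA1 so polarization falls; 0% = enzyme with DMSO and 100% = wells lacking LYPLA1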
Target sequence (O75608 whole entry, looked up): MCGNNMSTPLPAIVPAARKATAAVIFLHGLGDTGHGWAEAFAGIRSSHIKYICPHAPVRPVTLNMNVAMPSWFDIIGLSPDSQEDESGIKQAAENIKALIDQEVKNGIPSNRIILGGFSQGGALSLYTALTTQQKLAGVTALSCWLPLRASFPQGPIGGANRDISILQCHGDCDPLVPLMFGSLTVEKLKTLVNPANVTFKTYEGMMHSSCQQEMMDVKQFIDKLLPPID
GSTO1 inh – counter-screen for RBBP9 inhibitors: inhibitors of human GSTO1 | P78417 | recombinant GSTO1, activity-based probe fluorescence polarization | inhibition, % at 5.96 µM | 1.1% of 300,000 active | AID 1974;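 active means inhibition above the campaign mean inhibition plus 3 SD, cut at about 35% in these data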;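 further: 0% = GSTO1-1 with DMSO and 100% = wells lacking GSTO1-1 enzyme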
Target sequence (P78417 whole entry, looked up): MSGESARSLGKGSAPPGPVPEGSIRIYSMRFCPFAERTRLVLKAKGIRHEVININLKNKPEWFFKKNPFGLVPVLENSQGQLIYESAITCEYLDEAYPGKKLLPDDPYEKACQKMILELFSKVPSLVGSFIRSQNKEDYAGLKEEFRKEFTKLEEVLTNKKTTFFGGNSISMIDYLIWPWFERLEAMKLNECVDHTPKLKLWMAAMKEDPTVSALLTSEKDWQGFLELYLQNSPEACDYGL
PAD4 FP inh – PAD4 (human) enzyme inhibition; Q9UM07; recombinant PAD4, RCA probe fluorescence polarization; inhibition, % at 6.36 µM; 0.41% of 330,000 active; AID 485272;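 active means percent inhibition above a cutoff equal to the mean of all tested compounds plus 3 SD, cut at about 15% in these data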;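 further: 0% = PAD4 with RCA probe and DMSO and 100% = probe without PAD4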
LYPLA2 inh – LYPLA2 (human) inhibition in PME1 counter-screen; 0.38% of 320,000 active; recombinant LYPLA2, FP-Rh probe fluorescence polarization; O95372; inhibition, % at 5.9 µM;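 active means inhibition above the screen-wide mean plus 3 SD, limit set per campaign, cut at about 26% in these data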;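 further: 0% = LYPLA2 with DMSO and 100% = wells lacking LYPLA2 enzyme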
PME-1 primary – blocks human protein phosphatase methylesterase 1; Q9Y570; recombinant PME-1, FP-Rh probe fluorescence polarization; inhibition, % at 5.9 µM; 0.53% of 320,000 active; AID 2130;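 active means inhibition above the campaign mean of all compounds plus 3 SD, cut at about 26% in these data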;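 further: competitive labeling of PME-1 active site by serine hydrolase directed probe; 0% = PME-1 with DMSO and 100% = wells lacking PME-1 enzyme; inhibitors block probe labeling so polarization falls and inhibition rises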
* = called active by the depositor; / = not tested or not shown. An excerpt weighted towards active compounds, which were near 1.8% of everything screened.

SMILES	Fam108B counter	LYPLA1 inh	GSTO1 inh	PAD4 FP inh	LYPLA2 inh	PME-1 primary
Cc1ccc(NC(=O)NNC(=O)C2CC(c3cccs3)=NO2)cc1 (stereo not drawn)	-4	1	6	-5	5	2
CSc1nnc(-c2ccco2)c(-c2ccco2)n1	10	-3	36*	-2	-4	-7
CN(C)c1ccc(NC(=O)CSc2nnc(-c3ccco3)c(-c3ccco3)n2)cc1	0	3	19	-5	5	19
CCC(CC)C(=O)NCc1ccc2c(c1)cc(C)n2C	0	1	-2	-5	2	1
Cn1cnc(C(=O)NCc2ccccc2)c1C(=O)NCc1ccccc1	/	/	/	-3	/	/
CCCCOC(=O)Nc1nnc(Cc2ccc(Cl)cc2)s1	-4	-2	1	-2	-5	-7
Cc1ccc(C)c(OCC(O)CN2CCN(CCN3C(=O)c4cccc5cccc(c45)C3=O)CC2)c1 (stereo not drawn)	-1	0	0	-2	54*	-3
Oc1[nH]c2ccccc2c1N=Nc1nc2ccccc2s1	5	3	-78	-2	8	29*
COC(=O)/C(=C\Nc1ccccc1N)c1ncc(C(F)(F)F)cc1Cl	3	-2	4	2	-2	-4
CC(=O)Nc1ccc(NC(=O)C(C)OC(=O)[C@@H]2CCCN2C(=O)c2cccs2)cc1 (stereo partly drawn)	/	/	/	2	/	/
Cc1oc2cc(O)ccc2c(=O)c1-c1ccccc1	1	1	5	0	5	-2
Cc1cc(C)c(C(=O)COC(=O)CCNS(=O)(=O)c2c(Cl)cccc2Cl)cc1C	-7	-5	5	2	-2	-3
CN1CCN(C(CNS(=O)(=O)c2ccc([N+](=O)[O-])cc2)c2ccc(F)cc2)CC1 (stereo not drawn)	-3	2	2	-2	3	-6
CN(C1=C(NC(=O)c2ccccc2)C(=O)c2ccccc2C1=O)C1CCS(=O)(=O)C1 (stereo not drawn)	6	-4	75*	4	-1	6
CC(=O)c1cccc(NC(=O)COC(=O)CCc2ccc(S(=O)(=O)N3CCOCC3)cc2)c1	-4	0	-4	-5	2	4
NS(=O)(=O)c1ccc(NC(=O)COC(=O)c2ccc([N+](=O)[O-])s2)cc1	5	-1	44*	-10	7	8
CC(C)NC(=O)NC(=O)CSc1nnc(-c2c[nH]c3ccccc23)o1	-1	-2	12	-4	0	-5
O=C(CCc1nc2ccccc2s1)N1CCN(c2ccccc2)CC1	4	-2	-3	1	1	3
CCNCc1ccccc1OCc1ccccc1	-6	-6	7	0	-12	3
CC(C)N1CC2=C(OC(N)=C(C#N)C2c2cccnc2)/C(=C/c2cccnc2)C1 (stereo not drawn)	3	9	6	16*	16	6
O=C(CSc1nnc(CNC(=O)c2ccccc2)o1)Nc1ccc2c(c1)OCCO2	0	0	0	1	-1	-6
O=C(CCCCCNC(=O)c1ccccc1)N=Nc1c(O)[nH]c2c(Br)cc(Br)cc12	5	3	57*	0	8	15
Cc1ccc2nc3sc(C(=O)NCc4ccco4)c(N)c3cc2c1	-3	-5	-6	-7	-4	-2
CN(C)c1ccc(/C=N/N=C2/NC(=O)/C(=C/c3ccc([N+](=O)[O-])cc3)S2)cc1	2	-1	49*	0	8	11
COc1ccc(S(=O)(=O)N(C)C)cc1NC(=O)Cc1c[nH]c2ccccc12	-8	-5	9	-8	1	78*
SMILES	Fam108B counter	LYPLA1 inh	GSTO1 inh	PAD4 FP inh	LYPLA2 inh	PME-1 primary
O=C(COc1ccc(S(=O)(=O)NCc2ccccc2)cc1Cl)NCc1ccccn1	-1	2	-2	-5	15	4
Cn1nnnc1SCC(=O)Nc1cc(S(=O)(=O)N2CCCC2)ccc1Cl	0	0	6	-3	0	1
COc1ccc(S(=O)(=O)N(CCc2ccccc2)CC(=O)NC(C)C)cc1	1	1	3	0	7	2
Cn1c(/C=N/Nc2nc3ccccc3[nH]2)nc2ccccc21	12	-7	6	-3	-7	48*
CCN(CC(=O)Nc1ccc(OC)cc1)C(=O)Cc1ccsc1	/	0	/	0	9	-5
O=C(CCl)c1ccc2c(c1)CCN2C(=O)C1CC1	-3	2	57*	-3	1	0
CC(C)[C@H](NS(=O)(=O)c1ccc(Cl)cc1)C(=O)OCC(=O)c1c(N)n(C)c(=O)n(C)c1=O	/	3	/	-2	7	3
COc1ccc(C2=NN(Cc3c(F)cccc3Cl)C(=O)CC2)cc1	1	1	-3	1	1	44*
O=C(Nc1ccc(O)cc1)C1CC=CCC1 (stereo not drawn)	9	7	37*	5	18	14
COc1cc(/C=C2\CCC/C(=C\c3ccc(O)c(OC)c3)C2=O)ccc1O	14	-7	8	4	-6	26*
Oc1oc(-c2ccccc2Br)nc1C=Nc1ccc(Br)cn1	4	-2	-6	5	0	1
O=C(NC1CCc2ccccc21)c1cc(COc2ccc(F)cc2Cl)on1 (stereo not drawn)	2	1	-2	7	5	2
CCCOc1cc(N)ccc1C(=O)OCCN(CC)CC	-2	2	6	-2	1	0
Cc1[nH]n(-c2ccccc2)c(=O)c1C(C[N+](=O)[O-])c1ccc(Cl)cc1 (stereo not drawn)	0	2	61*	-1	2	-2
Cc1c(N2C(=O)c3ccc4c5c(ccc(c35)C2=O)CC4)c(=O)n(-c2ccccc2)n1C	9	-3	36*	1	1	5
COc1cc(C(=O)O)nc(OC)n1	-3	0	3	-6	-1	-1
COc1ccccc1NCCC(=O)O	-3	3	0	1	-2	-1
Oc1ccccc1N=Nc1nc(-c2ccccc2)c(-c2ccccc2)[nH]1	17	-12	-12	-6	-3	35*
CC(=O)Nc1ccc(S(=O)(=O)NCCSCc2ccccc2Cl)cc1	-1	-4	54*	-2	-2	2
CNC(=O)c1c(NC(=O)c2ccc(S(=O)(=O)N3CCCC3)cc2)sc2c1CCN(C(C)C)C2	3	-2	6	-2	5	34*
Cn1c(=NC(=O)c2ccco2)sc2ccccc21	2	3	36*	1	6	-6
CCc1cccc(NS(=O)(=O)c2ccc3c(c2)NC(=O)CO3)c1	3	2	37*	-2	3	6
C/C=C(\C)C(=O)Nc1cccc(C2=NOC3(C2)C[C@H](C(N)=O)N(C(=O)CC#N)C3)c1 (stereo partly drawn)	-2	1	3	3	-1	-1
COc1cc2c(cc1OC)C(c1ccc(Cl)cc1)CC(=O)N2 (stereo not drawn)	-3	0	6	3	-1	-1
